Only some compounds are listed: those with a hit (about 1.6% of all), similar ones and a draw of the others.
KCNQ2 inh – blocks the rat KCNQ2 potassium channel. O88943. CHO-K1 KCNQ2, FluxOR thallium flux, 20 min; active compounds read low. B-score at 10 µM. actives 1.1% (n = 310,000). AID 2156;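 active means fluorescence ratio B-score at most minus 3 library SDs, with starting brightness B-score within 2 library SDs, cut at about -5.5 in these data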
KCNQ2 enhance – enhances the rat KCNQ2 potassium channel; O88943; CHO-K1 KCNQ2, FluxOR thallium flux fluorescence; active compounds read high; B-score at 10 µM; actives 0.54% (n = 310,000);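 active means fluorescence ratio B-score at least 3 SD of library B-scores, with initial fluorescence B-score within 3 of them, cut at about 5.3 in these data; same plate scores as AID 2156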;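 further: B-score of peak minus minimum over baseline fluorescence ratio after K+ and Tl+ stimulus; positive B-score means potentiation of KCNQ2 with more thallium influx and brighter signal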
KCNQ2 block conf – rat KCNQ2 channel inhibition, confirmatory screen; shares compounds with KCNQ2 inh; KCNQ2-expressing cells, thallium flux; active compounds read low; activity change, negative = inhibition, % at 10 µM; actives 57% (n = 1,000); AID 493025
KCNQ1 spec – human KCNQ1 activity in KCNQ2 inhibitor specificity screen | shares compounds with KCNQ2 inh | KCNQ1-expressing cells, FluxOR thallium flux fluorescence; active compounds read low | activity change, negative = inhibition, % at 10 µM | actives 15% (n = 1,000) | AID 493026;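 active means activity change at least 3 SD of negative controls below their mean in both duplicate wells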;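 further: CHO cells stably transfected with KCNQ1 and depolarized by potassium stimulus; peak minus minimum fluorescence over baseline after thallium addition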
Target sequence (P51787 whole entry, looked up): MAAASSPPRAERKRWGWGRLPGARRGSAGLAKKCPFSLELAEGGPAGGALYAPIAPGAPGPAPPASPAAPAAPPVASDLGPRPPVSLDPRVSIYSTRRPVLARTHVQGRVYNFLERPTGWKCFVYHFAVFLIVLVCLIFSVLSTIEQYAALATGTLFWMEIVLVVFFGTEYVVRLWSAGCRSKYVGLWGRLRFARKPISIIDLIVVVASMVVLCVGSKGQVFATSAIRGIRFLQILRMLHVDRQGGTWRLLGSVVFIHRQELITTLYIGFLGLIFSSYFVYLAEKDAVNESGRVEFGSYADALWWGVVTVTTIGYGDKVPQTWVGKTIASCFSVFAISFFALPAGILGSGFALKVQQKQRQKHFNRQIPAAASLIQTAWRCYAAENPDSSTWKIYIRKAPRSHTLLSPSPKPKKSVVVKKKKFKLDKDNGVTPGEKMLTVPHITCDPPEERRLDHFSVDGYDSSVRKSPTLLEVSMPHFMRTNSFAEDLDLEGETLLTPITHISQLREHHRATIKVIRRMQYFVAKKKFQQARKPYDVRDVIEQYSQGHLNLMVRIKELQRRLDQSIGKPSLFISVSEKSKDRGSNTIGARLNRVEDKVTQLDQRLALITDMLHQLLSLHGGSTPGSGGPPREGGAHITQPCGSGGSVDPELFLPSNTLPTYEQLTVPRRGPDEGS
CHO Tl ctr – KCNQ2 inhibitor counter-screen hit in parental CHO cells. shares compounds with KCNQ2 inh. thallium flux counter-screen; active compounds read low. activity change, % at 10 µM. actives 14% (n = 1,000). AID 493029
KCNQ2 inh confirm – blocks rat KCNQ2 current in automated patch clamp. shares compounds with KCNQ2 inh. KCNQ2-expressing cells. calls only at 10 µM. actives 49% (n = 550)
Large screens that a line does not name were inactive (follow-up assays come after a bar, where shown). Unless noted, how the calls were made is not given here.

CCCCCCCNC(=O)C1(CC2CC(c3cccc(Br)c3)=NO2)CCN(C(=O)c2ccccc2)CC1 (centres undefined)	none (no result: KCNQ2 enhance)
O=C(OCc1c(F)cccc1Cl)c1cnc2ccccc2n1	none (no result: KCNQ2 enhance)
O=C(NCc1cccnc1)c1cccc(OC2CCN(Cc3ccc(CO)o3)CC2)c1	none (no result: KCNQ2 enhance)
Cc1ccccc1-c1nnc(SCc2ccc(F)cc2)o1	KCNQ2 inh -9.1 | KCNQ2 block conf inactive | KCNQ1 spec inactive | CHO Tl ctr inactive
O=C(CNC(=O)c1ccc(Cl)cc1Cl)OCc1nnc(-c2ccccc2)o1	none (no result: KCNQ2 enhance)
COc1ccc(CCN2CCCC(CN(C)Cc3cc(OC)ccc3OC)C2)cc1 (centres undefined)	none
COc1cc(NC(=O)COC(=O)C=C(C)C)c(C)cc1[N+](=O)[O-]	none (no result: KCNQ2 enhance)
Cc1ccc(-c2nc(-c3nccc4ccccc34)oc2-c2ccccc2)cc1	KCNQ2 inh -9.2 | KCNQ2 block conf -28% | KCNQ1 spec inactive | CHO Tl ctr inactive | KCNQ2 inh confirm inactive
COc1ccccc1C(=O)NCC(c1cccs1)N1CCc2ccccc21 (centres undefined)	KCNQ2 inh -7.2 | KCNQ2 block conf inactive | KCNQ1 spec inactive | CHO Tl ctr inactive
CCc1nc(SCC(=O)N2c3ccccc3CC2C)c2c(C)c(C)sc2n1 (centres undefined)	KCNQ2 inh -6.7 | KCNQ2 block conf -20% | KCNQ1 spec inactive | CHO Tl ctr inactive | KCNQ2 inh confirm inactive
CCN(CC(=O)Nc1ccccc1C(F)(F)F)C(=O)c1cc(-c2ccccc2)nn1-c1ccccc1	KCNQ2 inh -9.3 | KCNQ2 block conf inactive | KCNQ1 spec inactive | CHO Tl ctr inactive
CC1(C)CC(NC(=O)c2ccc(Cl)c(Cl)c2)CC(C)(C)N1	none
Cc1c(C(=O)C(=O)NCCCn2ccnc2)c2ccccc2n1C	none (no result: KCNQ2 enhance)
Cc1cccc(N(C)S(=O)(=O)c2ccc(-c3cc(C)no3)s2)c1	KCNQ2 inh -7 | KCNQ2 block conf inactive | KCNQ1 spec inactive | CHO Tl ctr inactive
CS(=O)(=O)N(Cc1ccco1)CC(O)Cn1c2ccccc2c2ccccc21 (centres undefined)	KCNQ2 inh -8.2 | KCNQ2 block conf -26% | KCNQ1 spec inactive | CHO Tl ctr inactive | KCNQ2 inh confirm active
CC(NC(=O)c1ccc(F)cc1Cl)C1CC2CCC1C2 (centres undefined)	none (no result: KCNQ2 enhance)
COC(=O)C1=C(C)N(Cc2ccccc2)C(=NCc2cc(OC)c(OC)c(OC)c2)N[C@H]1c1cccc(F)c1	none (no result: KCNQ2 enhance)
OC(C[n+]1ccccc1)c1ccccc1 (centres undefined)	none
CC1CCCN(S(=O)(=O)c2ccc3oc(=O)ccc3c2)C1 (centres undefined)	none (no result: KCNQ2 enhance)
O=C(Nn1c(SCc2cccc([N+](=O)[O-])c2)nc2ccccc2c1=O)c1ccccc1	KCNQ2 inh -8.9 | KCNQ2 block conf -38% | KCNQ1 spec -40% | CHO Tl ctr -32% | KCNQ2 inh confirm active
CC(=O)N1CCN(C2=Nc3cccc4cccc2c34)CC1	none (no result: KCNQ2 enhance)
Cc1cccc(-n2ncc3c2CCCC3NC(=O)C2(C(N)=O)CC2)c1C (centres undefined)	none
COc1ccc(/C=C(\C#N)c2n[nH]c(Cn3cncn3)n2)cc1	none (no result: KCNQ2 enhance)
COc1ccc(NC(=O)c2ccc(F)c(F)c2)c2ccccc12	none
CN(C)S(=O)(=O)c1ccc(N2CCCC2)c(C(=O)NNC(=O)c2ccc(Br)cc2)c1	KCNQ2 inh -10 | KCNQ2 block conf -24% | KCNQ1 spec inactive | CHO Tl ctr inactive | KCNQ2 inh confirm active
CCOc1ccccc1CNc1nnnn1C	none
Cc1onc(-c2c(F)cccc2Cl)c1C(=O)N=C(N)N1CCCC1	none
O=S(=O)(Nc1ccc(Cl)cn1)c1ccc(F)cc1	none
Cc1cc(NC(=O)c2cccc(S(=O)(=O)N3CCC(C)CC3)c2)no1	none
O=C(CCC(=O)N1CCOc2ccc(Cl)cc21)NCCCN1CCN(Cc2ccccc2)CC1	none
CC(=O)Nc1cccc(NC(=O)CS(=O)(=O)c2cn(CC(=O)N(C(C)C)C(C)C)c3ccccc23)c1	none (no result: KCNQ2 enhance)
c1ccc(-c2nc(-c3nccc4ccccc34)oc2-c2ccccc2)cc1	KCNQ2 inh -8.6 | KCNQ2 block conf inactive | KCNQ1 spec inactive | CHO Tl ctr inactive
CCn1c(=O)c(C(=O)NCCc2ccc(Cl)cc2)c(O)c2ccccc21	none
COCCCn1c2nc3ccccc3nc2c2c(=O)n(CC3CCCO3)cnc21 (centres undefined)	none
COc1ccccc1C(=O)Nc1c(-c2ccccc2)nc2ccccn12	KCNQ2 inh -7.3 | KCNQ2 block conf inactive | KCNQ1 spec inactive | CHO Tl ctr inactive

Compound activity as filed in PubChem BioAssay.
